MITF TRPM1 HTS: increases MITF-driven TRPM1 promoter luciferase signal; SK-MEL-5 TRPM1-promoter luciferase, 24 h; % of positive control, neutral wells = 0; activation, % at 12.5 µM; 300,000 tested, 0.75% active; AID 588334;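 active = mean activation of at least 80% with every replicate also reaching 80%; inconclusive = mean reaches 80% but some replicate falls short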
Wnt act: activators of Wnt/beta-catenin signaling. 300,000 tested, 1.2% active. activation, % at 9.35 µM. Wnt/beta-catenin reporter cell assay, activator, plate reader; in the data active = activation above about 30%, passing the limit was not always enough; inconclusive = no clear call, values can overlap the other calls
HSF1 inhib: HSF1 inhibition | NIH3T3-HGL HSE-luciferase, MG132-induced, luminescence 8 h; stronger effect = lower value | activity change, negative = inhibition, % at 7.5 µM (by protocol) | 300,000 tested, 0.77% active | AID 2098;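 active = more than half of replicate wells show activity change below -50%, luminescence cut by over half; inconclusive = some wells, but at most half, below -50%; inactive = no replicate well below -50%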;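 note: luciferase reports HSF-1 transcriptional activity via heat shock element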
esBAF inh: SWI/SNF esBAF complex inhibition; mouse ES cells, Bmi1-luciferase knock-in reporter, 24 h; 100% = twice the neutral-well signal; reporter increase, % at 12.5 µM; 350,000 tested, 2% active; AID 602393; in the data active = activation above about 40%; inconclusive = no clear call, values can overlap the other calls;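 note: a rise in the Bmi1 reporter signal indicates esBAF inhibition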
HSF1 activator: increases HSF-1 driven luciferase reporter signal. 300,000 tested, 1.7% active. NIH3T3-HGL HSF-1 luciferase reporter, MG132, 8 h; 100% = twice DMSO control signal. AID 504408. activation, % at 9 µM;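 active = mean replicate activation of at least 50% with a set share of replicates each reaching 50%; inconclusive = only one of those two conditions met; inactive = mean below 50% and too few replicates reaching it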
Each line names hits and unclear results; the compound was inactive in the other large screens. Sampled rows, rich in hits. Any-hit rate of the full collection: about 3.8%.

COc1ccc(-c2csc(N(CC3CCCO3)C(=O)c3ccc(C)cc3)n2)cc1 (stereo not drawn)	Wnt act 38 (no result: MITF TRPM1 HTS)
C/C(=N\NC(=O)c1ccccc1O)C1C(=O)c2ccccc2C1=O	esBAF inh 81 (no result: Wnt act)
O=C(OCc1cc([N+](=O)[O-])cc2c1OCOC2)c1ccc2ccccc2n1	none (no result: esBAF inh)
C/C(=N/NC(=O)CNC(=O)c1ccccn1)c1ccc([N+](=O)[O-])cc1	HSF1 inhib -81 (no result: esBAF inh)
COc1ccc2c(ccc[n+]2[O-])c1	none (no result: HSF1 inhib, HSF1 activator)
O=S(=O)(CCc1nc2ccccc2s1)c1ccc(Cl)cc1	none
CC(C)N1CCC(N2CCN(C3CCCC3)CC2CCO)CC1 (stereo not drawn)	HSF1 inhib -56 (no result: esBAF inh)
NNC(=S)NC1CC2CC1C1C=CCC21 (stereo not drawn)	HSF1 inhib -54
C[C@@H]1CN([C@H](C)CO)C(=O)c2cccc(NS(=O)(=O)c3cccs3)c2O[C@@H]1CN(C)Cc1ccncc1	none (no result: MITF TRPM1 HTS, Wnt act, HSF1 inhib, HSF1 activator)
Cc1ccc(OCC(=O)O/N=C(\N)c2ccccn2)cc1	esBAF inh 46, HSF1 activator 57
CO[C@H]1CN(C)C(=O)c2ccc(NC(=O)c3cnccn3)cc2OC[C@@H](C)N(CCc2ccccc2)C[C@@H]1C	none (no result: MITF TRPM1 HTS, Wnt act, HSF1 inhib, HSF1 activator)
O=C(/C=C/c1ccc2c(c1)OCCCO2)c1ccc2ccccc2c1O	esBAF inh 45.0
Cc1cccc(C)c1NC(=O)/C(C#N)=C/c1ccc(-c2ccc(C(=O)O)cc2)o1	esBAF inh 128 (no result: MITF TRPM1 HTS)
O=C(N[C@@H]1CC[C@H](CCn2cc(C3(O)CCCC3)nn2)O[C@@H]1CO)C1CCOCC1	none (no result: MITF TRPM1 HTS, Wnt act, HSF1 inhib, HSF1 activator)
COc1ccc(-c2noc(-c3ccccc3Cl)n2)cc1OC	MITF TRPM1 HTS 86, esBAF inh inconclusive
O=C(NC(=S)Nc1ccc(CN2CCOCC2)cc1)c1ccc2c(c1)OCCO2	none (no result: MITF TRPM1 HTS, esBAF inh)
Cc1noc(C)c1S(=O)(=O)Nc1ccc2c(c1)C(=O)N([C@@H](C)CO)C[C@@H](C)[C@@H](CN(C)S(=O)(=O)c1cccs1)OCCCC[C@@H](C)O2	none (no result: MITF TRPM1 HTS, Wnt act, HSF1 inhib, HSF1 activator)
O=C(C[C@H]1C=C[C@@H](NC(=O)Nc2ccc3c(c2)OCO3)[C@H](CO)O1)NCc1ccc2c(c1)OCO2	none (no result: MITF TRPM1 HTS, Wnt act, HSF1 inhib, HSF1 activator)
O=C(C[C@H]1CC[C@@H](NS(=O)(=O)c2ccccc2)[C@@H](CO)O1)NCCN1CCCCC1	none (no result: MITF TRPM1 HTS, Wnt act, HSF1 inhib, HSF1 activator)
c1ccc(-c2noc(COc3ccc4c(c3)OCO4)n2)cc1	MITF TRPM1 HTS 97.4, esBAF inh 63.0, HSF1 activator 55.4 (no result: Wnt act)
CCOC(=O)c1ccc(CSc2nnc(N)s2)cc1	esBAF inh 48 (no result: MITF TRPM1 HTS, Wnt act)
Cc1ccccc1Cn1cc(C)c(=O)[nH]c1=O	none
O=C(O)c1cccnc1Sc1ccc(Cl)cc1	none (no result: esBAF inh)
O=C(OCC(=O)N1CCCCCC1)c1ccccc1Br	esBAF inh 54 (no result: HSF1 inhib, HSF1 activator)
O=C(NCCc1ccncc1)[C@@H]1[C@@H](CO)[C@@H]2Cn3c(ccc(C4=CCCCC4)c3=O)[C@H]1N2CC1CC1	none (no result: MITF TRPM1 HTS, Wnt act, HSF1 inhib, HSF1 activator)
COc1ccc(NC(=S)NC(=O)c2ccc3c(c2)OCCO3)cc1	esBAF inh 54 (no result: HSF1 inhib, HSF1 activator)
CCN(CC)Cc1c(O)ccc2c1O/C(=C\C=C\c1ccccc1)C2=O	HSF1 activator 116
Nc1cccc(-c2nc3ccccc3[nH]2)c1	esBAF inh 62.3 (no result: Wnt act)
COc1ccc(-c2nc(CCl)cs2)cc1OC	none
CN(C)CC(=O)c1c(N)n(Cc2ccccc2)c(=O)n(C)c1=O	none (no result: esBAF inh)
Cc1ccc(O)c(C(=O)c2cnc3c(c2)c(-c2ccc(F)cc2)c(C#N)c(=O)n3C)c1	HSF1 activator 63 (no result: esBAF inh)
CCOc1cc(NC(=O)CC(C)C)c(OCC)cc1NC(=O)CCn1nnc2ccccc21	HSF1 activator 56.9
Brc1c(CSc2nc3ccccc3o2)nc2ncccn12	Wnt act 49 (no result: MITF TRPM1 HTS)
C/C=C/c1cnc2c(c1)C(=O)N([C@@H](C)CO)C[C@@H](C)[C@H](CN(C)Cc1ccncc1)O2	none (no result: MITF TRPM1 HTS, Wnt act, HSF1 inhib, HSF1 activator)
C/C(=N/NC(=O)c1cc2ccccc2cc1O)C1C(=O)c2ccccc2C1=O	esBAF inh 51
Cc1ccsc1C(=O)OCC(=O)N1C(C)CCCC1C (stereo not drawn)	esBAF inh 79 (no result: HSF1 inhib, HSF1 activator)
COc1ccc(CN(C)C[C@@H]2OCCCC[C@@H](C)Oc3ccc(NC(=O)NC(C)C)cc3C(=O)N([C@@H](C)CO)C[C@H]2C)cc1	none (no result: MITF TRPM1 HTS, Wnt act, HSF1 inhib, HSF1 activator)
COC(=O)C[C@@H]1CC[C@H]2[C@@H](COc3ccc(NC(=O)c4cccc(F)c4)cc3C(=O)N2C)O1	none (no result: MITF TRPM1 HTS, Wnt act, HSF1 inhib, HSF1 activator)
Cc1cccc(-c2nc(C#N)c(N3CCC(C)CC3)o2)c1	none
Cc1nc2c(-c3ccccc3)c[nH]n2c(=O)c1Cc1ccccc1	esBAF inh 47
CCSc1nc2ccc(OC)cc2cc1C#N	none (no result: Wnt act)
Cc1ccc(NC(=O)CN2CCCC2c2cccn2C)c(Br)c1 (stereo not drawn)	MITF TRPM1 HTS 109 (no result: HSF1 inhib, HSF1 activator)
Cc1ccc(C=NNc2ccc([N+](=O)[O-])cn2)cc1	MITF TRPM1 HTS 122 (no result: HSF1 inhib, esBAF inh, HSF1 activator)
COc1ccc(-c2c(C#Cc3ccsc3)c3ccccc3n2C)cc1	esBAF inh 45
O=C(Nc1ccc(-c2noc(-c3ccccc3F)n2)cc1)c1cccs1	MITF TRPM1 HTS inconclusive
CCC1SC(CC)C(=O)N(CC(=O)Nc2ccc3c(c2)OCO3)C1=O (stereo not drawn)	HSF1 activator 53 (no result: Wnt act)
Cc1sc(NC(=O)c2ccco2)nc1-c1ccccc1	MITF TRPM1 HTS 96, HSF1 activator 90 (no result: Wnt act, esBAF inh)
C=CCn1c(N)c(C(=O)Nc2ccccc2OC)sc1=S	none
CCCNC(=O)[C@H]1[C@H](CO)[C@H]2Cn3c(ccc(-c4ccccc4F)c3=O)[C@H]2N1CC1CC1	none (no result: MITF TRPM1 HTS, Wnt act, HSF1 inhib, HSF1 activator)
Cc1nnnn1/C(=C\c1ccccc1)C(=O)OCC(=O)NC1CCCCC1	HSF1 activator 78
O=C(NC(=S)Nc1ccc(F)cc1)c1ccc2c(c1)OCCO2	Wnt act inconclusive, HSF1 inhib -68 (no result: esBAF inh)
Cc1ccc(OCCCCn2cnc3ccccc32)cc1	HSF1 inhib -79 (no result: esBAF inh)
Cc1cc(C(=O)COC(=O)c2ccc(N)c([N+](=O)[O-])c2)c(C)n1Cc1ccc2c(c1)OCO2	Wnt act 37, esBAF inh 89
O=C(Nc1ccccc1)c1nnn(Cc2ccccc2)c1NC(=O)C(F)(F)F	esBAF inh 56 (no result: MITF TRPM1 HTS)
O=C(NC(=S)Nc1ccc(N2CCOCC2)cc1)c1ccc2c(c1)OCCO2	none (no result: esBAF inh)
CCNc1nc(-c2ccc(Cl)cc2)cs1	MITF TRPM1 HTS 111, esBAF inh 90 (no result: Wnt act)
Nc1ccc(-c2nc3ccccc3[nH]2)cc1	Wnt act inconclusive
C[C@@H]1CN([C@H](C)CO)C(=O)c2cc(NS(=O)(=O)c3ccc(Cl)cc3)ccc2O[C@@H](C)CCCCO[C@@H]1CN(C)C(=O)c1ccncc1	none (no result: MITF TRPM1 HTS, Wnt act, HSF1 inhib, HSF1 activator)
Cc1c(/C=C/C(=O)c2cccs2)cnn1C	Wnt act 57
COc1ccc2oc(-c3ccc(C)c(NC(=O)c4ccc(N5CCOCC5)c([N+](=O)[O-])c4)c3)nc2c1	HSF1 activator 80.7 (no result: Wnt act)
O=S(=O)(N[C@@H]1CC[C@H](CCn2cc(-c3ccccn3)nn2)O[C@H]1CO)c1cccc(Cl)c1	none (no result: MITF TRPM1 HTS, Wnt act, HSF1 inhib, HSF1 activator)
Cc1ccc(S(=O)(=O)N2CC[C@@H]3[C@@H](CO)Nc4ccc(-c5ccc(C#N)cc5)cc4[C@@H]32)cc1	none (no result: MITF TRPM1 HTS, Wnt act, HSF1 inhib, HSF1 activator)
Clc1c(CSc2nc3ccccc3o2)nc2ccccn12	HSF1 activator 87 (no result: Wnt act)

Screening data: PubChem, Broad Institute
